Active and inactive are the calls of the source. Unless noted, no rule for the calls is given here.
Columns and labels:
[1] = resazurin metabolic signal in HepG2 cells – cell-based, resazurin fluorescence, 24 h, PK04 Diversity Set, profiling panel (AID 1172); settings: HepG2 viability, higher = more signal; also: test concentration not given here
[2] = budding yeast growth changes without added modifier – OD600, strain BY4716, 24 h, basal condition, primary screen (AID 1173); settings: S. cerevisiae BY4716 growth, OD600, 24 h; higher = more signal, called active from +8 up or from −8 down
[3] = viability profiling in MM1S myeloma cells – cell-based, resazurin fluorescence, basal, 24 h, PK04 Diversity Set, profiling panel (AID 1174); settings: higher = more signal, called active from +8 up or from −8 down;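 also: MM1S multiple myeloma cell line; test concentration not given here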
[4] = biological target: Dihydroorotate dehydrogenase (quinone), mitochondrial (Plasmodium falciparum (isolate 3D7)) (UniProt Q08210); test: inhibition of P. falciparum DHODH – biochemical, C-terminal His tag, absorbance 600 nm, primary screen (AID 1175); settings: PfDHODH enzyme, DCIP absorbance 600 nm; higher = more signal, called active from +8 up or from −8 down;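 also: recombinant parasite enzyme with a five histidine tag at its C terminus; test concentration not given here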
[5] = inhibition of PAO1 biofilm formation – strain PAO1, LB-PBS medium, absorbance 600 nm, primary screen (AID 1176); also: test concentration not given here; settings: P. aeruginosa PAO1 growth/biofilm, A600, 12 h; higher = more signal
[6] = growth modulation of vineyard yeast isolate – strain RM11-1a, OD600, basal, 24 h, primary screen (AID 1177);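 also: cultures grown under basal conditions with no added stressor; test concentration not given here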; settings: S. cerevisiae RM11-1a growth, OD600, 24 h; higher = more signal, called active from +8 up or from −8 down
[7] = growth of efflux-deficient E. coli DRC39 – strain DRC39, OD650, 24 h, E. coli filamentation inducers, primary screen (AID 1178);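 also: growth measured as culture turbidity by optical density at 650 nm; test concentration not given here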; settings: E. coli DRC39 acrAB, higher = more signal, called active from +8 up or from −8 down
[8] = growth of efflux-deficient E. coli DRC39 – strain DRC39, OD650, 48 h, E. coli filamentation inducers, primary screen (AID 1179);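 also: screen aims at cell division blockers that make cells filament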; settings: E. coli DRC39 delta-acrAB growth, higher = more signal, called active from +8 up or from −8 down
[9] = viability profiling in RPMI8226 myeloma cells – cell-based, resazurin fluorescence, basal, 24 h, PK04 Diversity Set, profiling panel (AID 1180); settings: higher = more signal;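 also: RPMI8826 multiple myeloma cell line at 5000 cells per well; test concentration not given here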
[10] = biological target: E3 ubiquitin-protein ligase XIAP (Homo sapiens) (UniProt P98170); test: small molecules binding XIAP protein – biophysical, small-molecule microarray, fluorescence 635 nm, primary screen (AID 1181); settings: higher = more signal;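 also: score merges 667 nm emission and signal to noise over triplicate slides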
Sequence of E3 ubiquitin-protein ligase XIAP (Homo sapiens) (P98170 whole entry, looked up): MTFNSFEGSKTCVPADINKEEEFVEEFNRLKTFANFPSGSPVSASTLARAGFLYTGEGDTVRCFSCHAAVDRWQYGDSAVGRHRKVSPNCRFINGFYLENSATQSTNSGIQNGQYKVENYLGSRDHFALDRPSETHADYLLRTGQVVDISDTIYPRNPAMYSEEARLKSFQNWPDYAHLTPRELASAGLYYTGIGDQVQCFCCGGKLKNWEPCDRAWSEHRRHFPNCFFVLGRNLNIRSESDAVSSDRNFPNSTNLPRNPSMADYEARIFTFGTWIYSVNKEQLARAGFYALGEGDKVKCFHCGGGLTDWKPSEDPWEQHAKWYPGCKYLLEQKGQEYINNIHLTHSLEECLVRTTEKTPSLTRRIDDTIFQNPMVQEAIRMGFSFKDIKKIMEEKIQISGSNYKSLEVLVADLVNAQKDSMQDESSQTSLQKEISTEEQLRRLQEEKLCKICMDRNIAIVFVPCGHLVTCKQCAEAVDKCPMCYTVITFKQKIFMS

Sequence of Dihydroorotate dehydrogenase (quinone), mitochondrial (Plasmodium falciparum (isolate 3D7)) (Q08210 whole entry, looked up): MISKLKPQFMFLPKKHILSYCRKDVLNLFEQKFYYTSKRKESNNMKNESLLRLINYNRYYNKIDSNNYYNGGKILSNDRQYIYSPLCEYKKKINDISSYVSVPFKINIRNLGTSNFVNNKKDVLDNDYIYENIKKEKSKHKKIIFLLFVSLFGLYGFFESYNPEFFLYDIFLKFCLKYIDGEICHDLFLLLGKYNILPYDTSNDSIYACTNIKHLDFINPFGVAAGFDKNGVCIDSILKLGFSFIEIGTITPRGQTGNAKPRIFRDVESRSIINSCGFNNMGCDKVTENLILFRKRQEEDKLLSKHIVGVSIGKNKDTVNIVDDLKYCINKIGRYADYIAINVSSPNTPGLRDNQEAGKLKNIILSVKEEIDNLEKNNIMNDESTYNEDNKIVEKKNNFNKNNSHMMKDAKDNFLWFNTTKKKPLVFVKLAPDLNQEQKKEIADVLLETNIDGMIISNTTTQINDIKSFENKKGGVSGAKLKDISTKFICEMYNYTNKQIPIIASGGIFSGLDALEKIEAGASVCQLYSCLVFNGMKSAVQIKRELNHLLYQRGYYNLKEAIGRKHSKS

| SMILES | z-score [1] | z-score [2] | z-score [3] | composite z-score [4] | z-score [5] | z-score [6] | z-score [7] | z-score [8] | z-score [9] | composite z-score [10] |
| --- | --- | --- | --- | --- | --- | --- | --- | --- | --- | --- |
| COc1ccc([Si](C)(C)[C@H]2[C@H](CC(=O)N3Cc4ccccc4C[C@H]3CO)O[C@@]3(C(=O)N(Cc4ccc(N5CCC5=O)cc4)c4ccccc43)[C@@H]2C)cc1 | 0.194 | -0.535 (inactive) | -1.56 (inactive) | -3.08 (inactive) | 0.201 (inactive) | 1.83 (inactive) | -0.0476 (inactive) | -0.421 (inactive) | -1.26 | 0.216 |
| COCCOC(=O)N1C(=O)[C@@]2(c3cc(C#CCCO)ccc31)[C@H](C(=O)N1CCN(c3ncccn3)CC1)[C@H]1C(=O)O[C@H](c3ccccc3)[C@H](c3ccccc3)N1[C@@H]2c1ccccc1OCCO | 0.906 | 0.674 (inactive) | 0.399 (inactive) | -0.237 (inactive) | -0.116 (inactive) | 1.36 (inactive) | 0.111 (inactive) | -0.776 (inactive) | 0.485 | -0.0312 |
| COCCn1c(C(=O)N2CCCC2)cc2c1C[C@H]1CN(C(=O)c3ccccc3)[C@@](Cc3ccc(F)cc3)(C(=O)OC)[C@@H]21 | 0.203 | 0.734 (inactive) | -0.829 (inactive) | -0.343 (inactive) | 0.315 (inactive) | 0.39 (inactive) | -0.0243 (inactive) | -0.622 (inactive) | -1.37 | 0.0927 |
| CCCCCC1=C2CNC(CCC)(C(=O)OC)C=C2C(C)C1=O (stereo not given) | -1.08 | 0.381 (inactive) | -1.34 (inactive) | -1.62 (inactive) | 0.796 (inactive) | 0.891 (inactive) | 0.0107 (inactive) | 0.56 (inactive) | -0.888 | 0.347 |
| COc1ccc(C(O)C2C=CC3C(=O)N(c4ccccc4)C(=O)C3N2Nc2ccc(C(C)C)cc2)cc1OCc1ccccc1 (stereo not given) | -0.217 | -1.78 (inactive) | -0.0284 (inactive) | 0.785 (inactive) | 2.33 (inactive) | 0.165 (inactive) | -1.91 (inactive) | -1.38 (inactive) | -0.291 | -0.0535 |
| CCCCCCC#C[Si](O[C@H](c1ccccc1)c1cn([C@H](CO)Cc2ccccc2)nn1)(C(C)C)C(C)C | 1.13 | -1.93 (inactive) | 0.389 (inactive) | -3.69 (inactive) | 0.395 (inactive) | -0.297 (inactive) | 0.953 (inactive) | 1.57 (inactive) | 0.881 | -0.157 |
| COCC(=C=CC[C@@H](O)c1ccccc1OCCO)C[C@@H](O)c1cc(Cl)cc(Cl)c1O | -0.127 | -2.33 (inactive) | -0.541 (inactive) | -1.31 (inactive) | 0.26 (inactive) | 0.216 (inactive) | -0.259 (inactive) | -0.424 (inactive) | -0.394 | -0.0553 |
| CN(C)CCCNC(=O)[C@@]1(c2ccc([N+](=O)[O-])cc2)CC(=O)N(C2CCCCC2)[C@@H]1c1ccc(CO)cc1 | -0.252 | -1.59 (inactive) | -0.0665 (inactive) | 0.456 (inactive) | -0.177 (inactive) | -0.0078 (inactive) | 0.328 (inactive) | -0.16 (inactive) | -0.155 | -0.0073 |
| CC[C@@H]1C=C(C(=O)O)[C@H](c2ccco2)N1S(=O)(=O)c1ccc(C)cc1 | -0.456 | 0.538 (inactive) | -0.283 (inactive) | 0.267 (inactive) | 0.449 (inactive) | -0.0109 (inactive) | -0.721 (inactive) | 0.34 (inactive) | -0.88 | 0.124 |
| COC(=O)C=C(CC(O)c1cccc(Cl)c1)OC (stereo not given) | -0.0421 | -11.9 (active) | 0.427 (inactive) | -1 (inactive) | -1.07 (inactive) | -1.85 (inactive) | -0.246 (inactive) | 0.861 (inactive) | -0.219 | -0.169 |
| O=C1O[C@H](c2ccccc2)[C@H](c2ccccc2)N2[C@H]1[C@@H](C(=O)Nc1nc3ccccc3s1)[C@]1(C(=O)Nc3ccc(C#CC4(O)CCCCCC4)cc31)[C@H]2c1ccc(OCCO)cc1 | -0.43 | 1.16 (inactive) | -1.4 (inactive) | -0.568 (inactive) | 4.15 (inactive) | 0.773 (inactive) | -0.34 (inactive) | -0.706 (inactive) | -1.1 | 0.167 |
| C[C@@H]1ON(c2cccc(C(=O)OC(C)(C)C)c2)[C@H](c2ccc(Br)cc2)[C@H]1C(=O)N1C(=O)OC[C@H]1Cc1ccccc1 | 0.0192 | 0.724 (inactive) | 0.433 (inactive) | 1.17 (inactive) | -0.295 (inactive) | 0.872 (inactive) | -0.741 (inactive) | -0.472 (inactive) | 1.25 | 0.127 |
